This is part of a sample that, as a whole, favours compounds with a hit. Of some 83,000 tested, about 20% had one in any assay.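 Plates (96-well) were seeded with cells, treated with compound at one concentration, and incubated for 48 hours before percent growth was determined.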 The source made the active and inactive calls. How the source made its calls: active means growth percent below 10; inactive means the rest.

The experiment relates to HCT-116 colon. As to the kind of experiment: NCI-60 one-dose screen, 48 h (100 = growth as untreated, 0 = no growth, -100 = all killed). The conditions noted are these: 10 µM unless noted.
`CCn1cc(C(=O)O)c(=O)c2cc(F)c(N3CCN(CC(=O)Nc4ccccc4)C(C)C3)c(F)c21` (stereo not given): the growth was 99.9% (inactive).

Turning to `c1cc(OCCN2CCCCC2)ccc1CNc1ccc2nc(CCC3CCCCC3)[nH]c2c1`, the growth was 12.9% (inactive).

As for `COC1C(O)CC(OC2CC(OC3CC(O[C@@H]4C(=O)c5c(cc6cc(OC7CC(OC8CC(O)C(O)C(C)O8)C(O)C(C)O7)c(C)c(O)c6c5O)CC4[C@H](OC)C(=O)C(C)=O)OC(C)C3O)OC(C)C2O)OC1C` (stereo not given in full), the growth is 4.47% (active).

`Cc1ccc(OCCOCCOCCOc2ccc(C)n(O)c2=S)c(=S)n1O`: the growth is 9.46% (active).

In the case of `Cn1cc(-c2csc(-c3cn(CCCN4CCOCC4)c4ccc(F)cc34)n2)c2cccnc21`, the growth is 72.3% (inactive).

Turning to `O=C1c2cccnc2C(=O)c2c1c(C(=O)OCCc1ccccn1)c1ccccn21`, the growth is -48.3% (active).

As for `C#CCOc1cccc(Nc2ncnc3c2ncn3C2CCN(C(=O)CCl)C2)c1` (stereo not given), the growth was 1.32% (active).

Turning to `O=C(Cn1nc(-c2cccc3ccccc23)ccc1=O)NCc1cccc(Cl)c1`, the growth was 33.5% [50 µM] (inactive).

On to `Clc1ccc(-c2cc(-c3ccccc3)nc(N3CCN(CCCNc4ccnc5cc(Cl)ccc45)CC3)n2)cc1`, for which the growth is -79.6% (active).

On to `Nc1nc(C(=O)N/N=C/c2ccc(F)cc2)nn1-c1ccc(S(N)(=O)=O)cc1`, for which the growth was 101% (inactive).

With `CN(C)c1ccc(CNCCO)cc1`, the growth is 72.1% (inactive).

On to `Nc1c(Br)cc2c(c1Br)Cc1cc([N+](=O)[O-])ccc1-2`, for which the growth is 95.3% (inactive).

On to `COC(=O)Cn1c2c(c3c(OC)cccc31)C(=O)c1ccccc1-2`, for which the growth was 89.1% (inactive).

Turning to `O=C(/C=C/c1ccccc1)c1ccc(-n2cc(CN3CCN(c4cc5c(cc4F)c(=O)c(C(=O)O)cn5C4CC4)CC3)nn2)cc1`, the growth was 6.95% (active).

On to `Cc1cc2oc(/C=C/c3ccccc3)cc(=O)c2c(C)c1Cl`, for which the growth was 105% (inactive).

As for `Cc1nc(N/N=C/c2cn(-c3ccccc3)nc2-c2cc3ccccc3oc2=O)sc1N=Nc1ccccc1`, the growth is 87.4% (inactive).

In the case of `Oc1c(CN2CCC(N3CCOCC3)CC2)cc(Cc2cc(CN3CCC(N4CCOCC4)CC3)c(O)c3ncccc23)c2cccnc12`, the growth is 11.5% (inactive).

For `N#Cc1nn(-c2cc(=O)[nH]c3ccc(Br)cc23)c(N)c1C#N`, the growth is 85.7% (inactive).

Regarding `CCCCO[C@@H]1C=C2[C@H]3CC(C)(C)C(=O)C[C@]3(C(=O)O[C@@H]3O[C@H](CO[C@@H]4O[C@H](CO)[C@@H](OC5OC(C)C(O)C(O)C5O)[C@H](O)[C@H]4O)[C@@H](O)[C@H](O)[C@H]3O)CC[C@@]2(C)[C@]2(C)CC[C@H]3C(C)(C)C(=O)CC[C@]3(C)[C@@H]12` (stereo not given in full), the growth was 64.9% (inactive).

`CC(=O)c1c(Nc2cccc(F)c2)[nH]c2c(Cl)cc(Cl)c(Cl)c2c1=O`: the growth was 5.08% (active).

`O=c1cc(CP(=O)(O)O)c2cc(O)c(-c3ccccc3)cc2o1`: the growth is 108% (inactive).

Regarding `CC(=O)c1sc(-c2ccc(F)cc2)cc1O`, the growth was 95.3% (inactive).

Turning to `CC(=O)c1ccc(-n2cc(CN3CCN(c4cc5c(cc4F)c(=O)c(C(=O)O)cn5C4CC4)CC3)nn2)cc1`, the growth is -9.74% (active).

On to `COc1ccc(CN2C(=O)OC(C)(COC(C)=O)C2=O)cc1` (stereo not given), for which the growth was 93.5% (inactive).

Turning to `O=C1CCCC1[n+]1ccccc1` (stereo not given), the growth was 79.6% (inactive).

For the compound `CN(C)CCC(=O)C1CC1`, the growth is 96.1% (inactive).

Turning to `Nc1ccc(-c2ccncc2)cc1NC(=O)N1CCCC1`, the growth was 86.8% (inactive).

Consider `O=c1oc2c(cnc3ccccc32)cc1-c1cccc(Cl)c1`, for which the growth was 105% (inactive).

As to `C/C(=C(\c1ccc(OCCN2CCCCCC2)cc1)c1ccc(OC(=O)c2ccccc2)cc1)c1ccc(Cl)cc1`, the growth was 17.9% (inactive).

`Nc1cccc(-c2ccc(COc3ccc(CC4SC(=O)NC4=O)cc3)cc2)c1` (stereo not given): the growth is 32.1% (inactive).

In the case of `C=C(C)[C@@H]1CC[C@]2(COC3CCCCO3)CC[C@]3(C)[C@H](CC[C@@H]4[C@@]5(C)C=C(C=O)C(=O)C(C)(C)[C@@H]5CC[C@]43C)[C@@H]12` (stereo not given in full), the growth is -92.4% (active).

Take `O=C1CCCCN1c1ccc(C2=NCCCN2)cc1`: the growth was 92.1% (inactive).

As to `Cc1cc(=O)oc2cc(Oc3nc(Br)cn4c(Br)cnc34)ccc12`, the growth was 55.5% (inactive).

`C=CN(C(=O)N1CCN(c2cc3c(cc2F)c(=O)c(C(=O)O)cn3C2CC2)CC1)c1nc(-c2ccc(Cl)cc2)cs1`: the growth is 24.1% (inactive).

In the case of `Cc1ccccc1N1CCN(C(=S)c2ccccc2)CC1`, the growth was 91.9% (inactive).

The record behind these values is PubChem BioAssay (NCI).
